Common to all, as to design: scale not given: direction of the effect not stated beside the values
The target in test [1] is Protein translocase subunit SecA (Escherichia coli (strain K12)) (UniProt P10408). Description: Assay to Identify E. coli SecA ATPase Inhibitors. It is filed as functional. The following applies: 30 µM.
In test [2] the target is T1, Ubiquitin-activating enzyme e1, putative (Leishmania donovani (strain BPK282A1)) (UniProt E9BSI1).
T1 sequence (whole entry): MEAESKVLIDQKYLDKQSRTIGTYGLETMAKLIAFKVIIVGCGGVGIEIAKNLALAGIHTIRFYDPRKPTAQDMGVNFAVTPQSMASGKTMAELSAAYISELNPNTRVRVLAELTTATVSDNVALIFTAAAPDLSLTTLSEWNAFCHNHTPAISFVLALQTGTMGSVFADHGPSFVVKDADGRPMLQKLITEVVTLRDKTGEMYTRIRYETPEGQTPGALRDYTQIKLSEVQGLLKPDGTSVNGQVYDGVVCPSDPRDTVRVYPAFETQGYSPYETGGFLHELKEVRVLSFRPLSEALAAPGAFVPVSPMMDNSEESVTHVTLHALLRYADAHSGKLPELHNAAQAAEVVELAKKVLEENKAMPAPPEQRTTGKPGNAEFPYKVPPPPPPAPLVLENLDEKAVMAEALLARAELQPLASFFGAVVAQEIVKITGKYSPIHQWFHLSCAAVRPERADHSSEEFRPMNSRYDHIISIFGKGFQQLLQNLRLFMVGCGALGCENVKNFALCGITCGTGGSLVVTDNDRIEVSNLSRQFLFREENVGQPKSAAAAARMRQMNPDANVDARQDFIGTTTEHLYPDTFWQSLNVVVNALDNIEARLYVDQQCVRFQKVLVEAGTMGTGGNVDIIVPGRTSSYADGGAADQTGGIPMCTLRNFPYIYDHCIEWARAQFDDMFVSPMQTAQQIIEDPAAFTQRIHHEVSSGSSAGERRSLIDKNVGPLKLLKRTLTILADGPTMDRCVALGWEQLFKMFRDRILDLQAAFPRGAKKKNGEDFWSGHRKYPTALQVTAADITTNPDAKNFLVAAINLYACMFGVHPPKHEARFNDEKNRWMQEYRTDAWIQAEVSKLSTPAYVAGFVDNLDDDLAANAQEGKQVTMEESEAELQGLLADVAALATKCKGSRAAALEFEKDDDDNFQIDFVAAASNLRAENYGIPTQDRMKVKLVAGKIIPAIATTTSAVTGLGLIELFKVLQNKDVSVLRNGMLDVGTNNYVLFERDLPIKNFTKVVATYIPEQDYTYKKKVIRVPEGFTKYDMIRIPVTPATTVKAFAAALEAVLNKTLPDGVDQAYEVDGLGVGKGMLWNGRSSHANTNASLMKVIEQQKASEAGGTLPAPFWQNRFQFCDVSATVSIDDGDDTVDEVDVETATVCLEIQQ
Briefly: Leishmania donovani Ubiquitin Activating Enzyme (LdE1). It counts as functional. The following applies: 30 µM.

In test [3] the target is AMP-activated protein kinase, AMPK (Homo sapiens) (UniProt P54646+O43741+P54619+Q9UGJ0+Q9Y478+Q13131+Q9UGI9). Description: AMP-dependent Kinase enzyme assay. An in vitro enzyme assay that detects ADP turnover that is directly proportional to AMPK activity. This uses naive AMPK that is activated during the assay with MK-8722. Particulars: 30 µM. It is filed as functional.

In test [4] the target is Sialic acid-binding Ig-like lectin 9 (Homo sapiens) (UniProt Q9Y336). Briefly: Hs-Siglec9 ALPHAscreen SOP 20170721. Particulars: 10 µM.
Sialic acid-binding Ig-like lectin 9 (Homo sapiens), sequence (Q9Y336 whole entry): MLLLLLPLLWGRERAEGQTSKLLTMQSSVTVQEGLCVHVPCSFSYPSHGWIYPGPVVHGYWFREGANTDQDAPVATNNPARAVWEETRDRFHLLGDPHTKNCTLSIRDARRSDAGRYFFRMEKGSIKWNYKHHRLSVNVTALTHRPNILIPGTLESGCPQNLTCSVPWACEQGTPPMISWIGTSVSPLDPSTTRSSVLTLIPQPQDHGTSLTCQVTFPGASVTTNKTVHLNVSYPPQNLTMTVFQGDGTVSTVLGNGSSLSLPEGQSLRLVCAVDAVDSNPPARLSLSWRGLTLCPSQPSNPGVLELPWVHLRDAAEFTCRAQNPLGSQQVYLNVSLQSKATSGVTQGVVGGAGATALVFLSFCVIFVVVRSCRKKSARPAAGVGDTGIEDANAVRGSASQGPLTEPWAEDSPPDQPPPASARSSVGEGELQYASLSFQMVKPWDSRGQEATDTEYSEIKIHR
Another test concerns Trypanosoma cruzi. Description: Trypanosoma cruzi phosphomannomutase and mannose-1-phosphate guanylyltransferase assay. It is filed as functional. Particulars: 10 µM.
Test [5] addresses T2, Arginase-2, mitochondrial (Homo sapiens) (UniProt P78540).
T2 sequence (whole entry): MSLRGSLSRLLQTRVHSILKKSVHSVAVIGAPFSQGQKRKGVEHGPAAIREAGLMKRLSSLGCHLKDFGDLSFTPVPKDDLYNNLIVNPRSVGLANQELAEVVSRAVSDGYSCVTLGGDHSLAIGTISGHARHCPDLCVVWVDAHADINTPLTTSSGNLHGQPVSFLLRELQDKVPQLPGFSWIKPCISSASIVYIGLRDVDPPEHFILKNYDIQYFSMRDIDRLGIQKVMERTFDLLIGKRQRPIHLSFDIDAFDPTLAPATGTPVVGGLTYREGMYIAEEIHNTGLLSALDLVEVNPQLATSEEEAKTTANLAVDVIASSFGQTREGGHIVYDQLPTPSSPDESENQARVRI
Briefly: in vitro enzyme assay to detect the production of urea directly proportional to the activity of Arginase II. Note: in the data most compounds retested in dose-response had high values. It counts as functional. Particulars: 33.3 µM.

For test [6], the target named is T3, Proteasome subunit beta (Trypanosoma cruzi) (UniProt O96673).
T3 sequence (whole entry): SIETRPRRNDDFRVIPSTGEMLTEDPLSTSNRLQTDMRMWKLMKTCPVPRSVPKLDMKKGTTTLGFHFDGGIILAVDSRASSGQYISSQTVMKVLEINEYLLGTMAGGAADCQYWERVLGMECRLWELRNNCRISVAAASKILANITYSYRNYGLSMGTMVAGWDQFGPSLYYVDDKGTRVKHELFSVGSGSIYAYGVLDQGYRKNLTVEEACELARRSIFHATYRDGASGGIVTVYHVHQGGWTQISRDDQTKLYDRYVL
Briefly: Trypanosoma cruzi proteasome chymotrypsin-like activity (TcProtChymo) assay. Note: in the data most compounds retested in dose-response had high values. It is filed as functional. The following applies: 9.37 µM.

The species entered for the next test is Homo sapiens. Briefly: To identify inhibition of the IFN signalling (Jak-Stat) pathway via expression of an eGFP reporter gene under the control of an IFN-stimulated response element (ISRE) containing MxA promoter. It is filed as functional. Particulars: 30 µM.
Test [7] deals with T4, Tyrosyl-tRNA synthetase, putative (Trypanosoma cruzi (strain CL Brener)) (UniProt Q4DSP6).
T4 sequence (whole entry): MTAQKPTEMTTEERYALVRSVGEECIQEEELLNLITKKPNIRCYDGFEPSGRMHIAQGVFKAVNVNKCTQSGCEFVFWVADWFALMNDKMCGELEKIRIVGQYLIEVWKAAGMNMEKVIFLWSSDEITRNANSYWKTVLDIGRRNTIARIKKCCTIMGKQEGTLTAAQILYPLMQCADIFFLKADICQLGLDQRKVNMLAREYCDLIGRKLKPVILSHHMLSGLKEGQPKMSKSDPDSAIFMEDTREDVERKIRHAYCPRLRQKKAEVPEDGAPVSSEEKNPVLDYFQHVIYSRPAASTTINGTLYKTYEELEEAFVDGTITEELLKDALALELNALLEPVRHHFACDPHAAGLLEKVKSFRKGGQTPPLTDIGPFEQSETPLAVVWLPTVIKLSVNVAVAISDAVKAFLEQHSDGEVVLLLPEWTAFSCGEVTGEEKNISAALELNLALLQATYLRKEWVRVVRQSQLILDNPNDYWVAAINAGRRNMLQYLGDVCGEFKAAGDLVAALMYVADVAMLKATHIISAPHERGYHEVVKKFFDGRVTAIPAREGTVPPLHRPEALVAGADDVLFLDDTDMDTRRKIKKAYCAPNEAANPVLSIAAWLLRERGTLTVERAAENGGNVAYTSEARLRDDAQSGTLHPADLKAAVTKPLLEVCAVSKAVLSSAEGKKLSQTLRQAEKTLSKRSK
Briefly: Trypanosoma cruzi tyrosyl tRNA synthetase (TcYRS) _High Tyrosine SOP. Note: in the data most compounds retested in dose-response had high values. Particulars: 30 µM. It is filed as functional.

The target of test [8] is T4, Tyrosyl-tRNA synthetase, putative (Trypanosoma cruzi (strain CL Brener)). Briefly: Trypanosoma cruzi tyrosyl tRNA synthetase (TcYRS) SOP. It counts as functional. The following applies: 30 µM.
The target in test [9] is Chromo domain-containing protein 1 (Saccharomyces cerevisiae (strain ATCC 204508 / S288c) (Baker's yeast)) (UniProt P32657). Description: ScCHD-1 Enzyme Inhibition Assay. Note: in the data most compounds retested in dose-response had high values. It counts as functional. The following applies: 30 µM.
Chromo domain-containing protein 1 (Saccharomyces cerevisiae (strain ATCC 204508 / S288c) (Baker's yeast)), sequence (P32657 whole entry, the tested form may be a part): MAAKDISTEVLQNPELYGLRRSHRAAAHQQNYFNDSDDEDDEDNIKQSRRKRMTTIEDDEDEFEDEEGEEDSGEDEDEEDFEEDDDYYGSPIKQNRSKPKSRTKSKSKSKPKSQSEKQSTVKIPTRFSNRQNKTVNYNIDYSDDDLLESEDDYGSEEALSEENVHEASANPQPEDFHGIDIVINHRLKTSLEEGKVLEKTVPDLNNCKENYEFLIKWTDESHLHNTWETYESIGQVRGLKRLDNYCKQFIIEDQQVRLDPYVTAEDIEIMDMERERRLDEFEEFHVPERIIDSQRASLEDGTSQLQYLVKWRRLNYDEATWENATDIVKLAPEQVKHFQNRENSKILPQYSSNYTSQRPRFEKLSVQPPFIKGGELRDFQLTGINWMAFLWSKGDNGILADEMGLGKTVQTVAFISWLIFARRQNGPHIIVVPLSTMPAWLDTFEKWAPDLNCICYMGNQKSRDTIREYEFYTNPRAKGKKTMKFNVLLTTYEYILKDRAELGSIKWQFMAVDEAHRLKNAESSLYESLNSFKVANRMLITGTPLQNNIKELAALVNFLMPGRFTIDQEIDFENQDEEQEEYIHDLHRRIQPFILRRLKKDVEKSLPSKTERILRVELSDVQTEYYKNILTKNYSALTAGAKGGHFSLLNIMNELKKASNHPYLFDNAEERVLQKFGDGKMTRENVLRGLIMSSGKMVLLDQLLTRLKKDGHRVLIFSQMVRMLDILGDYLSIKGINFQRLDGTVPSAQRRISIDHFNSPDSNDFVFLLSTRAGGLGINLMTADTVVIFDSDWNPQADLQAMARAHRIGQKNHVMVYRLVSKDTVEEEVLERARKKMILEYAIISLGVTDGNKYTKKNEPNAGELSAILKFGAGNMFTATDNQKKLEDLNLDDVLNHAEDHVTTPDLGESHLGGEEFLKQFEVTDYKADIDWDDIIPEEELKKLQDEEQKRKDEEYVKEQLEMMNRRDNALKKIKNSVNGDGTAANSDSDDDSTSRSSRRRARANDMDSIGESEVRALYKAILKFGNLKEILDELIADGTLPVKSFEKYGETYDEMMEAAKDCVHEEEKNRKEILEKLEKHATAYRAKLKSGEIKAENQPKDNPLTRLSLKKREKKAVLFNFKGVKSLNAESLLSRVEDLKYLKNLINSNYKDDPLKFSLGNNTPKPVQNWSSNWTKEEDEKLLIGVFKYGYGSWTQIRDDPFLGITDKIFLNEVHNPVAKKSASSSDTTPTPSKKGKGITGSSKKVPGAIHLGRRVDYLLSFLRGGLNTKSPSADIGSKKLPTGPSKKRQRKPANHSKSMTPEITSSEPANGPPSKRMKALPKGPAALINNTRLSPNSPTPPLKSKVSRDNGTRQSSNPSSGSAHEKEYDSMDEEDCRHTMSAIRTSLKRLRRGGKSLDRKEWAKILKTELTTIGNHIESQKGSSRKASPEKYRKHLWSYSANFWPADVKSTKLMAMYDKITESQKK

For some of these results: Measured potencies and affinities stand elsewhere.

Protein translocase subunit SecA (Escherichia coli (strain K12)), sequence (P10408 whole entry): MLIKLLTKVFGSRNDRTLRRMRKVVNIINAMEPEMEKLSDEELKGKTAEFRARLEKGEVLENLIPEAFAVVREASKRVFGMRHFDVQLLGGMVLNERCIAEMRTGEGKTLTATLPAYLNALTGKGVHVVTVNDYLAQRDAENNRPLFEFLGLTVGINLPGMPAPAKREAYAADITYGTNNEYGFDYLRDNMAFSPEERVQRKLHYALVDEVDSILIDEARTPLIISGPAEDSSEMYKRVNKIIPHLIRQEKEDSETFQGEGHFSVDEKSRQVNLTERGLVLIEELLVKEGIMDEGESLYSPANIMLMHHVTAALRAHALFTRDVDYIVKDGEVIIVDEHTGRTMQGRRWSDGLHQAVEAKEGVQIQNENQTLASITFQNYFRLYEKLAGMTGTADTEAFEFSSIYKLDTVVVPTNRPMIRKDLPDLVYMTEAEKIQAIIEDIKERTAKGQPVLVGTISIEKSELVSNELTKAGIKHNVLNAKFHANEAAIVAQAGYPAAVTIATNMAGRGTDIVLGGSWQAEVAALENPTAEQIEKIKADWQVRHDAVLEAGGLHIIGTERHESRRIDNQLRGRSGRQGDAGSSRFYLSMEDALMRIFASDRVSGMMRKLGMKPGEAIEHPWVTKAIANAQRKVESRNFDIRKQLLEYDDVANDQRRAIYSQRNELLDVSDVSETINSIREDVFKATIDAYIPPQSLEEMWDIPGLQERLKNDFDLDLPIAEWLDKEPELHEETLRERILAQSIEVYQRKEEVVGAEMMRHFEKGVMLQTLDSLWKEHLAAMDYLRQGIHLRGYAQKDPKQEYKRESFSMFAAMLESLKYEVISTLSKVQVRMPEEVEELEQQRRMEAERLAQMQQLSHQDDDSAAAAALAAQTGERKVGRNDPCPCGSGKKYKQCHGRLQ

Take `COCCN(C)CCN1CC2(CCN(C(=O)C3CCOC3)CC2)OC1=O` (stereo not drawn): the Percent Effect was -4.65% in test [1]; 18.2% in test [2]; 9.58% in [3]; 7.65% in test [4]; 5.21% with Trypanosoma cruzi; -12.4% in [5]. Also, the Percent Effect in test [6] is 23.1%; in the test listed under Homo sapiens it was 6.21%; in test [7], 7.53%; in [8] it was 18.5%; in [9], -7.01%.

On to `Cc1ccc2c(n1)N(CCN(C)C)CCN(C(=O)c1ccc[nH]1)C2`, for which the Percent Effect was -0.711% in [1]; 10.7% in test [2]; 6.26% in [3]; -13% in test [4]; -8.07% with Trypanosoma cruzi; 1.63% in test [5]. The Percent Effect was 18.6% in test [6]; -6.38% in the test listed under Homo sapiens; 1.06% in [7]; 3.85% in test [8]; -1.69% in test [9].

As to `Cc1cc(C[S+]([O-])CC(=O)NCC(C)C)no1` (stereo not drawn), the Percent Effect was -4.4% in test [1]; 18.2% in test [2]; 6.46% in [3]; -1.61% in [4]; -2.06% in the test with Trypanosoma cruzi; -2.49% in [5]. The Percent Effect in [6] is 0.676%; in the test listed under Homo sapiens, -13.6%; in [7], 7.77%; in [8], 12.2%; in test [9], -5.33%.

`Cc1noc(C)c1CN1CC[C@@H](OCC2CC2)[C@@H](Cc2ccccc2)C1`: the Percent Effect in test [1] is -3.38%; in [2], 13.3%; in [3], 8.95%; in test [4] it was -2.52%; in the test with Trypanosoma cruzi, 3.15%; in [5], 1.63%. Also, the Percent Effect in [6] was 14%; in the test listed under Homo sapiens it was 1.91%; in test [7], 5.32%; in test [8], 14.1%; in test [9] it was -5.06%.

As to `Cc1cccc(CC(=O)NCCCOC(C)C)c1`, the Percent Effect in test [1] was -0.872%; in test [2], 18.2%; in test [3], 0.619%; in test [4] it was -8.05%; in the test on Trypanosoma cruzi, -3.75%; in test [5] it was 0.712%. For the same molecule, the Percent Effect in test [6] is 9.8%; in the test listed under Homo sapiens it was 27.8%; in test [7], 9.71%; in [8] it was 19.5%; in test [9], -7.62%.

`Cc1oc(C)c(C(=O)NCc2cccc(NC(=O)CN(C)C)c2)c1C`: the Percent Effect was -4.78% in [1]; -3.8% in test [2]; -0.508% in [3]; -0.734% in [4]; 1.95% in the test on Trypanosoma cruzi; -1.94% in test [5]. Further, the Percent Effect was 0.172% in test [6]; -3.06% in the test filed under Homo sapiens; 1.04% in [7]; 7.59% in test [8]; 7.97% in [9].

Regarding `CN(Cc1csc(-c2cccs2)n1)C(=O)CCn1ccccc1=O`, the Percent Effect in test [1] is -4.95%; in test [2], 8%; in [3], -1.99%; in test [4], 4.47%; in the test with Trypanosoma cruzi, -1.07%; in [5], 5.21%. In addition, the Percent Effect in [6] was 22.7%; in the test listed under Homo sapiens, 10.8%; in [7] it was 3.83%; in test [8], 11.1%; in test [9] it was -4.75%.

Turning to `Cn1cccc1C(=O)N1CCC2(CC1)CN(c1ccccn1)CCO2`, the Percent Effect in test [1] was -5.31%; in [2], 5.2%; in test [3], -0.668%; in [4], 10.6%; with Trypanosoma cruzi, 9.54%; in test [5], -55.2%. For the same molecule, the Percent Effect in test [6] is 5.49%; in the test filed under Homo sapiens it was 6.16%; in [7], -2.15%; in test [8], -1.24%; in test [9], -2.89%.

(Values after ChEMBL document CHEMBL3988442, “University of Dundee, Small-Polar-MMV Screening Library” (2021).)
